These results are taken from PubChem BioAssay AID753 (Emory University Molecular Libraries Screening Center, 2007).

SMILES strings stand for the structures. The list shows a part of the results. Results filed as inconclusive are left out. Unmarked numbers belong to inactive results.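 How the source made its calls: active means percent of control activity at or below 60%; inconclusive means HPLC trace unusable from injection failure or solvent front hiding peaks; inactive means the rest, plus ubiquitin peak ratio over a set limit.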

In this experiment the target is Ubiquitin carboxyl-terminal hydrolase BAP1 (Homo sapiens) (UniProt Q92560). As to the kind of experiment: BAP1 ubiquitin ester hydrolysis inhibition – biochemical, Ub-ethyl ester substrate, HPLC readout, orthogonal assay, confirmation (AID 753). Conditions: purified BAP1, Ub-ethyl ester hydrolysis, at 20 µM, stronger effect = lower value.
Chain of Ubiquitin carboxyl-terminal hydrolase BAP1 (Homo sapiens) (Q92560 whole entry, looked up): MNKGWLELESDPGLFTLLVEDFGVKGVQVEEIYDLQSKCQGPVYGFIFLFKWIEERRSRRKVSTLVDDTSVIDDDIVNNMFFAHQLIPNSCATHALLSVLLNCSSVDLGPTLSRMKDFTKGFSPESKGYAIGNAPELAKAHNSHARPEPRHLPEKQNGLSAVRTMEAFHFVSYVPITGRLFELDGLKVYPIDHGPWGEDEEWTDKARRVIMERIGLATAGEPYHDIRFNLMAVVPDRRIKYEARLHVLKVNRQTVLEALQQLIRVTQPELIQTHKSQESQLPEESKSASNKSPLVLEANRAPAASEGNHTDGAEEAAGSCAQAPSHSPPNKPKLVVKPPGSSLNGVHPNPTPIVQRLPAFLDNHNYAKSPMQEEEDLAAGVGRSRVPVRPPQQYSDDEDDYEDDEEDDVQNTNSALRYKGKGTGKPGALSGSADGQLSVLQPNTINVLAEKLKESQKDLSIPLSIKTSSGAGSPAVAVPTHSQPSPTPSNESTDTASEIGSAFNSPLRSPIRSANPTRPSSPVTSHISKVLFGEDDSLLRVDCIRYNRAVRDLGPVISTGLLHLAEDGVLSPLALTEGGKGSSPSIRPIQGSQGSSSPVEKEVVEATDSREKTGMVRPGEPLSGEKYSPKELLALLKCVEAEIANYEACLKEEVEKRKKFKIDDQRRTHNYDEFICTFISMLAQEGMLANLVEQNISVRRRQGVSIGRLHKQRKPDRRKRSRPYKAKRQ

On to `CCCCCn1c(=O)c(C(=O)NCc2ccccn2)c(O)c2ccccc21`, for which the % of control activity was 112%.
